Compounds without any hit were thinned out: in the full panel of roughly 79,000, 15% have a hit. Cut-off read from the data, not from the text of the source: active = growth inhibition above about 70%; inactive = the rest.
Key:
[1] = NCI Yeast Anticancer Drug Screen. Data for the rad50 strain (AID 155);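 note: 0% = growth of vehicle-only cultures of the same strain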; conditions: S. cerevisiae rad50 strain growth inhibition; at 50.0 µM; stronger effect = higher value
Procedure, shortened: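 Relative growth inhibition (compound vs vehicle) was measured in yeast with a defined repair-gene alteration.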

[2] = NCI Yeast Anticancer Drug Screen. Data for the mec2-1 strain (AID 157); conditions: S. cerevisiae mec2-1 strain, at 50.0 µM, stronger effect = higher value
Procedure, shortened: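 Vehicle-treated cultures served as reference for growth inhibition of compound-exposed mec2-1 yeast.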

[3] = NCI Yeast Anticancer Drug Screen. Data for the sgs1 mgt1 strain (AID 161);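 note: 0% = growth of cultures given vehicle only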; conditions: S. cerevisiae sgs1 mgt1 strain, at 50.0 µM, stronger effect = higher value
Procedure, shortened: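 Genetically altered yeast, compound exposure, growth inhibition relative to vehicle.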

[4] = NCI Yeast Anticancer Drug Screen. Data for the cln2 rad14 strain (AID 165);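 note: 0% = growth equal to vehicle treated cultures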; conditions: S. cerevisiae cln2 rad14 strain, at 50.0 µM, stronger effect = higher value
Procedure, shortened: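 Each compound was tested on cln2 rad14 yeast. Inhibition of growth was calculated against vehicle-exposed controls.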

[5] = NCI Yeast Anticancer Drug Screen. Data for the bub3 strain (AID 167); conditions: S. cerevisiae bub3 mutant strain, at 50.0 µM, stronger effect = higher value
Procedure, shortened: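 Screening used yeast with an engineered genetic alteration affecting cell cycle control. Compound-exposed cultures were compared with vehicle cultures, and reduced growth was taken as inhibition.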

[6] = NCI Yeast Anticancer Drug Screen. Data for the mlh1 rad18 strain (AID 175); conditions: S. cerevisiae mlh1 rad18 strain growth inhibition; at 50.0 µM; stronger effect = higher value
Procedure, shortened: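 Vehicle-treated cultures served as the reference for growth inhibition in a yeast strain carrying DNA damage repair alterations exposed to each compound.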

Measured: growth inhibition

CC(C)=C1C2C=CC1C(CO)C2CO (stereo not given)
inactive: [1] 9.8% | [2] -4.4% | [3] -3.95% | [4] -64% | [5] 2.2% | [6] 10.8%

COc1ccc(N2C(=O)[C@@H](N=[N+]=[N-])[C@@H]2[C@H]2COC(C)(C)O2)cc1
inactive: [1] 1.95% | [2] -14.3% | [3] 1.3% | [4] 5% | [5] 3.35% | [6] 9%

COC(=O)C1=C(C)N(NC(N)=O)C2(N)N(NC(N)=O)C(C)=C(C(=O)OC)C12C(=O)OC (stereo not given)
inactive: [1] -9.65% | [2] -31.2% | [3] -43.2% | [4] -9.7% | [5] -4% | [6] -26.4%

C[Si](C)(COC(N)=O)Cc1ccccc1
inactive: [1] -28.1% | [2] -12.6% | [3] -15.5% | [4] -1.2% | [5] -10.6% | [6] -32%

CC(C)CC(=O)NS(=O)(=O)c1ccccc1
inactive: [1] -6.15% | [2] 5.05% | [3] -3.05% | [4] 5.2% | [5] -17.4% | [6] -22.2%

C=CCNC(=O)/C(C)=C(\C)c1ccc(F)cc1
inactive: [1] 4.15% | [2] 6% | [3] 3.2% | [4] -17.7% | [5] 2.5% | [6] -4.7%

Cc1nn(C(=O)c2ccncc2)c2c1C(c1cccc([N+](=O)[O-])c1)SC(N)=N2 (stereo not given)
inactive: [1] -55.5% | [2] -45.6% | [3] -32.2% | [4] 2.1% | [5] -10.6% | [6] -28.2%

O[C@]12c3ccccc3C1CCCCC2N1CCOCC1 (stereo not given in full)
inactive: [1] -15.8% | [2] -41% | [3] -61% | [4] -8.45% | [5] -24.1% | [6] -35.4%

COc1ccc(C=Nc2c(O)ccc3ccccc23)cc1OC
inactive: [1] 12.6% | [2] -11.6% | [3] -24.9% | [4] -15.3% | [5] -17.4% | [6] -0.75%

Nc1nc(=O)[nH]c2n[nH]nc12
inactive: [1] -18.2% | [2] -7.15% | [3] 6.7% | [4] -3.15% | [5] -2.35% | [6] 0.2%

CCc1c(O)nc(Nc2nc3ccccc3[nH]2)[nH]c1=O
inactive: [1] -34.4% | [2] -21.8% | [3] -21.4% | [4] -23.5% | [5] -33% | [6] -56.5%

[N-]=[N+]=Nc1cc(-c2ccccc2)nc2cc3c(cc12)OCO3
inactive: [1] -2.9% | [2] -7.95% | [3] -19.8% | [4] -16.4% | [5] -34.2% | [6] -7.2%

O=C(Nc1c(Oc2ccc(Cl)c(Cl)c2)ccc(Cl)c1S(=O)(=O)O)Nc1c(Oc2ccc(Cl)c(Cl)c2)ccc(Cl)c1S(=O)(=O)O
inactive: [1] 22.2% | [2] -3.25% | [3] 13.9% | [4] 11.7% | [5] 22.1% | [6] 22.2%

O=P(O)(O)Oc1ccc(NCCO)cc1
inactive: [1] -9.5% | [2] -5% | [3] 3.3% | [4] 17.4% | [5] 7.55% | [6] -13.9%

COC(=O)C1C(=O)C2CCC1C(=O)C2C(=O)OC (stereo not given)
inactive: [1] 1.95% | [2] -2.8% | [3] 16.4% | [4] 4.1% | [5] 9.75% | [6] 22.7%

COC(=O)Nc1c2ccccc2c(NC(=O)OC)c2ccccc12
inactive: [1] -7.15% | [2] 13% | [3] 19.7% | [4] -88.8% | [5] 23.1% | [6] 0.75%

C(=C(c1ccccc1)c1ccccc1)N1CCOCC1
inactive: [1] -2.3% | [2] -5.5% | [3] 4.7% | [4] -52% | [5] -20.1% | [6] 1.2%

COC1OC(CO)C(O)C(O)C1Br (stereo not given)
inactive: [1] 19.8% | [2] 13.9% | [3] 13% | [4] 31.7% | [5] 23.8% | [6] 21.2%

C=CCOC(=O)CCC(C#N)(C#N)CCC(=O)OCC=C
inactive: [1] -9.55% | [2] -7.1% | [3] -0.4% | [4] -25.8% | [5] 50.5% | [6] 15.3%

Cc1cccc(NC(=O)C(Cl)Cl)n1
inactive: [1] -2.3% | [2] -20.8% | [3] -24.4% | [4] -43.8% | [5] -1.95% | [6] -18.1%

— PubChem BioAssay (NCI)
